High-throughput results deposited in PubChem by Broad Institute.
The full list was thinned out, with hits kept by preference.
CD40 NFkB inh – CD40 pathway inhibition in BL2 cells. BL2 NF-kB luciferase reporter, CD40L-induced, 4 h. inhibition, % at 10 µM. 0.94% of 83,000 active. AID 1053188;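 active means mean inhibition of at least 50% with a set share of replicates also reaching that level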;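 further: 0% = neutral control wells and 100% = IKK inhibitor VII at 50 µM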
* = called active by the depositor; ! = a repeat was not active; [ ] = remark or other dose.

SMILES | CD40 NFkB inh
C[C@@H]1CCCCO[C@@H](CN(C)Cc2ccc(Cl)c(Cl)c2)[C@@H](C)CN([C@@H](C)CO)C(=O)c2cc(NS(=O)(=O)c3cccs3)ccc2O1 | 35[25 µM]
O=C(Nc1ccccc1)N1CC(=O)N2[C@@H](CO)[C@@H](c3ccc(C#CC4CCCCC4)cc3)[C@@H]2C1 | 26[25 µM]
CC[N+]1(C)CCC(O)(c2ccc(OC)cc2)C(C(=O)c2ccc(OC)cc2)C1 (stereo not given) | 97*
Cc1ccc(NC(=O)CNC(=O)c2ccc(C)s2)nc1 | -15
O=[N+]([O-])c1cccc2cnccc12 | 11
O=C(OCC(=O)N1CCCC1=O)c1cc(S(=O)(=O)N2CCOCC2)ccc1F | 13
C[C@H]1CCCCO[C@H](CN(C)C(=O)C2CCCCC2)[C@@H](C)CN([C@@H](C)CO)C(=O)c2cc(NS(=O)(=O)c3ccccc3)ccc2O1 | 14[25 µM]
N#C[C@@H]1[C@H](c2ccc(C#Cc3ccccc3F)cc2)[C@H](CO)N1C(=O)C1CCCC1 | 1
Cc1noc(C)c1S(=O)(=O)N(C)C[C@H]1Oc2ccc(NS(=O)(=O)c3cn(C)cn3)cc2CC(=O)N([C@@H](C)CO)C[C@@H]1C | -4[25 µM]
C[C@@H]1CN([C@@H](C)CO)C(=O)c2ccccc2-c2ccccc2CO[C@@H]1CN(C)Cc1ccccc1C(F)(F)F | 53*[25 µM]
COc1cccc(C#Cc2ccc([C@H]3[C@@H](C#N)N(C(=O)C4CC4)[C@@H]3CO)cc2)c1 | 17
C[C@H](CO)N1C[C@H](C)[C@H](CN(C)S(=O)(=O)c2ccccc2)OCc2cn(nn2)CCCC1=O | -7
O=C(C1CCOCC1)N1CC(=O)N2[C@H](CO)[C@H](c3ccc(C#CC4CCCC4)cc3)[C@H]2C1 | 10
CCCN1C[C@@H](C)[C@@H](OC)CN(C)C(=O)c2ccc(NS(=O)(=O)c3cn(C)cn3)cc2OC[C@H]1C | 5[25 µM]
C[C@@H]1CN(C)C(=O)Cc2cc(N)ccc2O[C@H]1CN(C)S(C)(=O)=O | 10
C[C@@H]1CN([C@H](C)CO)C(=O)c2c(c3ccccc3n2C)-c2ccccc2CO[C@H]1CN(C)C(=O)c1cc(Cl)cc(Cl)c1 | 51*[25 µM]
N#C/C(=C\c1ccc(O)c(O)c1)C(=O)NC1CCC(CC2CCC(NC(=O)/C(C#N)=C/c3ccc(O)c(O)c3)CC2)CC1 (stereo not given) | 18[25 µM]
CC(C)C#Cc1ccc([C@@H]2[C@@H](CO)N3C(=O)CN(C(=O)NC4CCCCC4)C[C@H]23)cc1 | 3
CC(C)NC(=O)N1Cc2cc(C(=O)NC3CCC3)nc(-c3cccc(-c4cncnc4)c3)c2[C@@H]1CCO | 10[25 µM]
CCCNC(=O)N1[C@H](C#N)[C@@H](c2ccc(/C=C/c3ccccc3)cc2)[C@H]1CO | 30[25 µM]
CC(C)NC(=O)N(C)C[C@@H]1Oc2c(cccc2N(C)C)C(=O)N(C)C[C@H]1C | 0
Cc1ccc2nc(C(F)(F)F)c(C#N)c(N)c2c1 | 108*
Cn1cnc([N+](=O)[O-])c1Oc1cccc2ccccc12 | 29
CC(C)COC(=O)N(C)C[C@@H]1OCc2ccccc2-c2c(n(C)c3ccccc23)C(=O)N([C@H](C)CO)C[C@@H]1C | 3[25 µM]
N#Cc1ccc(-c2ccc(C3[C@@H]4CN(C(=O)C5CCC5)C[C@H]3N4)cc2)cc1 (stereo not given in full) | 44
SMILES | CD40 NFkB inh
C[C@@H]1CN([C@@H](C)CO)C(=O)c2ccccc2-c2ccccc2CO[C@@H]1CN(C)C(=O)Nc1ccccc1C(F)(F)F | -6[25 µM]
COC(=O)[C@@H]1[C@@H](CO)[C@@H]2Cn3c(cccc3=O)[C@@H]2N1C(=O)C1CCCC1 | -8
C[C@@H]1CN([C@@H](C)CO)C(=O)c2ccccc2-c2ccccc2CO[C@H]1CN(C)Cc1ccccc1C(F)(F)F | 66*[25 µM]
O=C(Nc1ccc(C(F)(F)F)cc1)N1C[C@@H]2N[C@H](C1)C2c1ccc(/C=C/c2ccccc2)cc1 (stereo not given in full) | 45
COc1ccccc1-c1ccc(C2[C@@H]3CN(S(=O)(=O)c4ccccc4C)C[C@H]2N3)cc1 (stereo not given in full) | 4
CCOc1ccccc1C=NN1CCCCCC1 | 7
C[C@@H]1CN([C@@H](C)CO)C(=O)c2cccc(NC(=O)Nc3ccc(F)cc3)c2O[C@H]1CN(C)S(=O)(=O)c1ccc(Cl)cc1 | -9[25 µM]
Cc1ccccc1S(=O)(=O)N1[C@@H]2CNC[C@H]1[C@@H]2c1ccc(-c2ccc(C#N)cc2)cc1 | 8[25 µM]
NC(=O)c1ccccc1NS(=O)(=O)c1ccc(S(=O)(=O)N2CCCC2)cc1 | 5
C[C@H](CO)N1C[C@H](C)[C@H](CN(C)C(=O)Nc2ccc3c(c2)OCCO3)OCc2cn(nn2)CCCC1=O | -78
COc1ccc(C(=O)CCN2CCc3cc(OC)c(OC)cc3C2)cc1 | 50*
O=C(Nc1cccc(Cl)c1)N1[C@@H]2CNC[C@H]1C2c1ccc(/C=C/c2ccccc2)cc1 (stereo not given in full) | 7[25 µM]
C[C@H]1CN([C@@H](C)CO)C(=O)c2ccccc2-c2ccccc2CO[C@H]1CN(C)C(=O)Nc1ccccc1 | -6
C[C@@H]1CCCCO[C@H](CN(C)Cc2ccc(C(F)(F)F)cc2)[C@H](C)CN([C@@H](C)CO)C(=O)c2cc(NC(=O)c3ccccc3)ccc2O1 | 0
CC(C)(C)[S@](=O)N1Cc2cc(C(=O)NCC(F)(F)F)nc(-c3cccc(-c4cccc(F)c4)c3)c2[C@@H]1CCO | 80*[25 µM]
CC(=NNC(=S)N1CC2CCC(CC2)C1)c1ccccn1 | -17
CN1C[C@@H]2[C@H](c3ccccc31)[C@@H](CO)N2C(=O)C1CCCC1 | -49
Cc1cnc(NC(=O)COc2ccc3c(c2)CCC3)s1 | 5
C[C@H](CO)N1C[C@H](C)[C@@H](CN(C)S(=O)(=O)Cc2ccccc2)OCc2ccccc2-c2c(n(C)c3ccccc23)C1=O | 10
CC(=O)Nc1ccc2c(c1)CC(=O)N(C)C[C@@H](C)[C@H](CN(C)C(=O)NC(C)C)O2 | 18
COC(=O)N(C)C[C@@H]1OCc2ccccc2-c2ccccc2C(=O)N([C@H](C)CO)C[C@H]1C | -4
NC1=NN=C(c2ccc3c(c2)OCCO3)CS1 | 52*
CC1CNCCN1S(=O)(=O)c1cccc2cnccc12 (stereo not given) | 32*
CC(C)(C)c1cc(/C=C(\C#N)C(N)=S)cc(C(C)(C)C)c1O | 56*[25 µM]
C[C@@H]1CN([C@@H](C)CO)C(=O)c2ccccc2-c2ccccc2CO[C@@H]1CN(C)S(C)(=O)=O | 4[25 µM]
SMILES | CD40 NFkB inh
COC(=O)Cn1cnc2sc3c(c2c1=O)CCCC3 | 3
C[C@@H]1CN([C@H](C)CO)C(=O)Cc2cc(NC(=O)Cc3ccccc3)ccc2O[C@@H]1CN(C)S(C)(=O)=O | 14
CCOC(=O)COc1ccc2nsnc2c1Cl | 9
COc1ccc(C(=O)C23CC4CC(C2)CC(C(=O)c2ccc(OC)cc2)(C4)C3)cc1 | 9
COc1ccc(/C=C\c2nc(=O)c3ccccc3o2)cc1 | 46*
COc1cccc(C#Cc2ccc([C@@H]3[C@@H](C#N)N(C(=O)C4CCCC4)[C@@H]3CO)cc2)c1 | -27
C[C@H]1CN([C@@H](C)CO)C(=O)c2cc(-c3ccncc3)cnc2O[C@@H]1CN(C)C(=O)CN1CCOCC1 | -3[25 µM]
O=C1NCCOCn2nncc2CC[C@H]1Cc1ccccc1 | 3
Cn1c(NCc2c(O)ccc3ccccc23)nc2ccccc21 | -12
